Measured values published in PubChem BioAssay AID431 (Sanford-Burnham Center for Chemical Genomics, 2006).
Among all 63,000 compounds or so, about 1,100 (1.7%) were called active. Only a selection was taken, and actives are over-represented in it overall. Results with a measured potency or affinity are listed apart. Unmarked numbers belong to inactive results.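 How the source made its calls: active means compounds whose percent cytotoxicity in the single-dose primary screen, scaled between solvent and toxic-drug controls, exceeds 50; inactive means the rest.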

Test: viability loss of HPDE-C7K cells – cell-based, fluorescence, HTS, primary screen (AID 431);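 further: 0% = DMSO solvent wells and 100% = doxorubicin-treated wells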
Details: HPDE-C7K KRASV12 cells, Alamar Blue viability, 48 h; at 10 µM; active compounds read high
Compound CCOC(=O)C1=C(C)N=C2SC(CC)C(=O)N2C1c1cccc(F)c1 (stereo not drawn) has a cytotoxicity of -16.9%. Compound COc1cc(C2C(C#N)=C(N)Oc3cc(C)oc(=O)c32)cc2c1OCO2 (stereo not drawn) has a cytotoxicity of -4.3%. With O=S(=O)(Nc1ccc(-c2cn3ccsc3n2)cc1)c1ccc2c(c1)OCCO2 the cytotoxicity was 53.9% (active). Compound Cc1c(N(C)C(=O)c2ccco2)c(=O)n(-c2ccccc2)n1C has a cytotoxicity of 8.3%. With CCOC(=O)C1CCCN(Cc2cc(OC)c(O)c(OC)c2)C1 (stereo not drawn) the cytotoxicity was -5.4%. With CCc1ccc(CCC(=O)Nc2sc3c(c2C#N)CCCC3)o1 the cytotoxicity was 73.8% (active). Compound Cn1cnnc1SCc1ccc(C#N)cc1 has a cytotoxicity of 2.3%. For O=c1[nH]c(Cc2ccccc2)nc2c1oc1ccccc12, the cytotoxicity was 10.4%. In the case of Cc1cccn2c(=O)c3cc(C(=O)N4CCN(c5ccccc5)CC4)n(C)c3nc12, the cytotoxicity is reported as -5.9%. Compound COc1ccc(-c2cc(C(=O)NCC(C)C)no2)cc1 has a cytotoxicity of -0.6%. For O=C(c1ccc(CN2CCc3ccccc3C2)cc1)N1CCCCC1, the cytotoxicity was -21.9%. O=C1CC(c2ccccc2)CC2=C1CN(C1CCCCC1)CN2 (stereo not drawn) showed a cytotoxicity of 22%. With O=c1[nH]c(C(F)(F)F)nc2ccccc12 the cytotoxicity was -18.7%. Work on CCOC(=O)c1c(NC(=O)c2ccco2)sc2c1CCCCC2 yielded a cytotoxicity of 11.4%. Work on CC(C)OCC(O)CN (stereo not drawn) yielded a cytotoxicity of -11.2%. For Cn1c(N)c(C(=O)CSc2nc3ccccc3n2-c2ccccc2)c(=O)n(C)c1=O, the cytotoxicity was 103% (active). With CCN1C(=O)C2C(c3ccc(O)c(OC)c3)NC(C)(C(=O)OC)C2C1=O (stereo not drawn) the cytotoxicity was 9.8%. In the case of COC(=O)/C(=C1/Oc2cc3c(cc2S1)OCO3)C(F)(F)F, the cytotoxicity is reported as -15.1%. Compound CN1CCN(c2nc(N3CCN(CCO)CC3)nc3ccccc23)CC1 has a cytotoxicity of 8.2%. CN1CCc2ccccc2C1C1CCNCC1 (stereo not drawn) gave a cytotoxicity of 1.4%. Cc1ccc(CNC(=O)CCS(=O)(=O)c2cccc3nonc23)cc1 showed a cytotoxicity of -9.3%. With COc1ccc(OCCC(=O)Nc2cc(C)on2)cc1 the cytotoxicity was 1.4%. In the case of O=c1[nH]c(NCCO)nc2c1C1(CCCCC1)Cc1ccccc1-2, the cytotoxicity is reported as 17.6%. In the case of Cc1csc(NC(=O)C(Cc2ccccc2)n2cccc2)n1 (stereo not drawn), the cytotoxicity is reported as 15%. In the case of Cc1cccc2nc(Cn3c(=O)n(CCC(=O)NCc4ccco4)c(=O)c4sccc43)cc(=O)n12, the cytotoxicity is reported as 2.4%. With C/C=C/Cn1c(SCc2ccc(C)cc2)nc2c1c(=O)[nH]c(=O)n2C the cytotoxicity was 57.9% (active). Work on Cc1cc(C)c2c(CC(=O)N(CCC#N)Cc3cccnc3)coc2c1 yielded a cytotoxicity of -1.9%. With Cc1ccc2c(COC(=O)c3cnc(C)cn3)cc(=O)oc2c1 the cytotoxicity was 4.8%. In the case of CCn1c2c(c3cc(C(=O)O)ccc31)CCCC2=O, the cytotoxicity is reported as -19.1%. Work on CCc1nc2oc3cc(OC)ccc3c(=O)c2c(=O)n1Cc1ccco1 yielded a cytotoxicity of -11.3%. CCCn1c(=N)n(CC(O)COc2cccc(C)c2)c2ccccc21 (stereo not drawn) showed a cytotoxicity of 12.4%. In the case of CCOC(=O)c1ccc(Oc2cc(C)nc(SC)n2)cc1, the cytotoxicity is reported as 55.4% (active). With Cc1ccc(C2CC(=O)NC(SCc3ccccc3)=C2C#N)o1 (stereo not drawn) the cytotoxicity was 9%. Compound COC(=O)c1ccccc1NC(=O)c1ccc(COc2ccccc2)o1 has a cytotoxicity of 10.5%. Compound CCCCC(=O)c1c(O)c2ccccc2oc1=O has a cytotoxicity of 17.2%. For ONC(=Nc1ccccc1)C(=Nc1ccccc1)NO, the cytotoxicity was -6.3%. COc1cc(NS(=O)(=O)c2ccc(NC(=O)C3CCCO3)cc2)nc(OC)n1 (stereo not drawn) showed a cytotoxicity of -15.8%. With Cc1cc(NC(=O)CSc2nc3c(c(=O)n2-c2ccccc2)SC(C)C3)no1 (stereo not drawn) the cytotoxicity was 5.9%. C=CCNc1nc(-c2cccc(OC)c2O)nc2ccccc12 showed a cytotoxicity of -8.3%. O=S(=O)(NCCSc1nnc(-c2ccco2)n1-c1ccccc1)c1ccccc1 gave a cytotoxicity of -7.3%. With CC1CCCN(S(=O)(=O)c2ccc(C(=O)Nc3nnc(-c4ccccc4Cl)o3)cc2)C1 (stereo not drawn) the cytotoxicity was 63.8% (active). For N=c1c(S(=O)(=O)c2ccccc2)cc2c(=O)n3ccccc3nc2n1Cc1ccco1, the cytotoxicity was 4.6%. With CCOC(=O)Cn1c(=O)n(Cc2ccco2)c(=O)c2ccc(C(=O)NCCc3ccccc3)cc21 the cytotoxicity was 7.3%. Cc1cccc(NC(=O)c2ccc(S(=O)(=O)N3CCCCC3)cc2)n1 gave a cytotoxicity of 2.7%. Work on Cc1cc(C(=O)NCCCN2CCN(C3CCCCC3)CC2)n(-c2ccccc2)n1 yielded a cytotoxicity of -1%. In the case of O=C(CSc1nnc(SCc2ccc(Cl)cc2)s1)N1CCN(C(=O)c2ccco2)CC1, the cytotoxicity is reported as -15.2%. In the case of COc1ccc(O)c(-c2[nH]ncc2C(=O)c2ccccc2C)c1, the cytotoxicity is reported as 2.7%. For Clc1ccccc1CN(Cc1ccccc1)c1ncnc2nc[nH]c12, the cytotoxicity was 115% (active). COC(=O)c1ccccc1NC(=O)Cn1c(-c2nonc2N)nc2ccccc21 gave a cytotoxicity of 41.3%. Compound COC(=O)c1ccccc1NC(=O)CSc1nnnn1C1CCCCC1 has a cytotoxicity of 0.6%. With CC1(C)CC(=O)C(C=Nc2ccc3[nH]ncc3c2)=C(O)C1 the cytotoxicity was 14.8%. COc1ccc(CCNC(=O)C2CCN(C(=O)N(C)C)CC2)cc1OC showed a cytotoxicity of -12.4%. In the case of Cc1cc(Nc2ccccc2)n(-c2nc3ccccc3[nH]2)n1, the cytotoxicity is reported as 1.5%. In the case of Nc1nonc1C(=O)NCCNCc1ccccc1OCc1ccccc1F, the cytotoxicity is reported as 0.9%. With CCOC(=O)CN1C(=O)C(O)(CC(=O)c2ccco2)c2ccccc21 (stereo not drawn) the cytotoxicity was -77.9%. Cc1ccccc1CS(=O)(=O)Cc1ccc(C(=O)NCCCN2CCCC2=O)o1 gave a cytotoxicity of -10.2%. Compound CCOc1ccccc1N1CCN(c2nc3ccccc3nc2C(C#N)C(=O)OC(C)C)CC1 (stereo not drawn) has a cytotoxicity of -18.6%. In the case of CC1CCCN(c2nc3ccccc3nc2C(C#N)S(=O)(=O)c2ccccc2)C1 (stereo not drawn), the cytotoxicity is reported as 47.8%. Work on COc1ccccc1-n1cnc2cc(NC(C)=O)ccc21 yielded a cytotoxicity of -14.9%. Compound COc1cc(S(=O)(=O)N2CCN(c3ccccc3F)CC2)ccc1Cl has a cytotoxicity of 24%. Work on CCN(CC)S(=O)(=O)c1cccc(-c2nnc(SCC(=O)NC)n2CCc2ccccc2)c1 yielded a cytotoxicity of -3%. With COc1ccc(S(=O)(=O)N(CC(=O)N2CCN(C)CC2)C2CCCCC2)cc1OC the cytotoxicity was 0.2%. Compound CC1CCc2nn(CC(=O)NCCN3CCOCC3)cc2C1 (stereo not drawn) has a cytotoxicity of -3.4%.
